This is an account of results in PubChem BioAssay AID739 (SRMLSC, 2007).

Each structure is given as a SMILES string. Screen size: about 98,000 compounds; about 880 (0.9%) were called active. Cut-off read from the data, not from the text of the source: active = inhibition above about 30%; inactive = the rest. This excerpt belongs to a sample that is enriched for actives.

The assay can be described thus: phenotypic screen on post-Golgi transport, primary screen (AID 739).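 Note: yeast cells grown in 1536-well plates; yeast grown about 18 h at 30C before absorbance read.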 The note with it: post-Golgi transport phenotypic cell assay; at 10 µM; hits give high values.
Usually inhibition stands for the change of the read-out against control, counted positive when it falls. With `COc1cc(SC)ccc1C(=O)NCCOc1ccccc1Cl`, the inhibition was 4.48% (inactive).
`Cn1ccs/c1=N\S(=O)(=O)c1ccc(C(C)(C)C)cc1`: the inhibition is -6.14% (inactive).
The same measure for `CCN1CCN(c2c(Cl)cccc2NC(=O)c2ccc(Br)o2)CC1`: 30.4% (active).
The same measure for `CCOC(=O)Nc1sc(C(=O)N(C)C)c(C)c1C(=O)OCC`: 21.1% (inactive); for `CC(NC(=O)CSc1nc2c(cc1C#N)CN(C)CC2)c1ccccc1` (configuration not stated): 60.2% (active).
`COc1ccc(N2CCN(Cc3cc(=O)oc4ccc5ccccc5c34)CC2)cc1`: the inhibition is 14.4% (inactive).
The same measure for `CC(C)NC(=O)C(=O)NCCN1CCN(S(=O)(=O)c2ccc(Cl)cc2)CC1`: 1.12% (inactive); for `COC(=O)C1C(=O)NCC1c1ccc(C)cc1` (configuration not stated): -3.77% (inactive).
With `COCCNS(=O)(=O)c1cc(Br)ccc1OC`, the inhibition is 8.12% (inactive).
The same measure for `COc1ccc(C(CNC(=O)c2cccnc2SC)N2CCOCC2)cc1` (configuration not stated): -3.85% (inactive); for `CC1=NCCN1S(=O)(=O)c1ccc(Br)c(C)c1`: 3.83% (inactive); for `O=C1c2ccccc2C2=Nc3ccccc3SC(c3ccccc3F)C12` (configuration not stated): 103% (active).
The same measure for `CC(C)c1nc(N2CCOCC2)c(C#N)c2c1COC(C)(C)C2`: -8.94% (inactive); for `CCCCCCC(=O)Nc1nc(C)c(-c2csc(Nc3cccc(OC)c3)n2)s1`: -3.09% (inactive); for `COCc1[nH][nH]c(=O)c1C=Nc1ccc(F)cc1F`: 5.45% (inactive).
For `Cc1nc2ccc(NC(=O)C(F)(F)F)cc2o1`, the inhibition was -13.7% (inactive).
The same measure for `CS(=O)(=O)N1CCN(c2ccc(C(=O)NC3C4CC5CC(C4)CC3C5)cc2[N+](=O)[O-])CC1` (configuration not stated): -5.58% (inactive); for `OC(COc1cccc2ccccc12)CN1CCN(c2ccccn2)CC1` (configuration not stated): 3.42% (inactive).
The same measure for `CCc1ccc(NC(=O)CSc2nc3ccccc3c(=O)n2CCN2CCOCC2)cc1`: 0% (inactive).
The same measure for `COc1ccc(Br)cc1S(=O)(=O)N1CCN=C1C`: 31.5% (active).
With `O=C(CC(O)(C(F)(F)F)C(F)(F)F)Nc1ccc(Cl)c(Cl)c1`, the inhibition was 105% (active).
The same measure for `COC(=O)c1c(NC(=O)c2cccs2)sc2c1CCCC2`: 3.23% (inactive).
Turning to `c1ccc2c(CSCc3nc4ccccc4[nH]3)cccc2c1`, the inhibition is 4.1% (inactive).
The same measure for `CC1(C)Cc2c(sc3nc(SCC(=O)NCc4ccccc4)n(-c4ccccc4)c(=O)c23)CS1`: 8.61% (inactive).
The same measure for `O=C(c1cccc(F)c1)N1CCC(O)(c2cccnc2)CC1`: 1.27% (inactive); for `O=C(c1ccc(Cl)cc1)c1ccc(OCC(O)CN2CCCCC2)cc1` (configuration not stated): 35.1% (active).
As for `CCCOc1cc(C)c(S(=O)(=O)n2nnc3ccccc32)cc1C`, the inhibition is 0.66% (inactive).
Regarding `CS(=O)(=O)N(CC(=O)N1CCN(Cc2ccc3c(c2)OCO3)CC1)c1ccc2c(c1)OCO2`, the inhibition is 6.95% (inactive).
The same measure for `O=C1c2ccccc2C(=O)N1CCC(c1ccccc1)c1ccco1` (configuration not stated): -1.67% (inactive).
The same measure for `COc1c(C)cccc1C(=O)Nc1cc(Cl)ccc1N1CCOCC1`: 64.3% (active).
The same measure for `CCOc1ccc(OCC)c(NC(=O)CN(C)S(=O)(=O)c2cccc3nsnc23)c1`: 1.42% (inactive).
In the case of `CCCC(=O)N(CCc1ccccc1)Cc1nc2ccccc2c(=O)[nH]1`, the inhibition is -6.28% (inactive).
The same measure for `CCOC(=O)c1cc2c(ccn2C)n1CC(=O)N1CCC(C)CC1`: 1.25% (inactive); for `CCc1nc2oc3ccccc3c(=O)c2c(=O)n1Cc1ccc(OC)cc1`: 8.05% (inactive).
The same measure for `O=C(C1CCN(S(=O)(=O)c2cccs2)CC1)N1CCCCCC1`: 34.1% (active).
The same measure for `CC(=O)NNc1cc(=O)c2c(=O)n(C)c(=O)n(C)c2[nH]1`: 9.45% (inactive).
In the case of `CCn1cc(C(=O)N2CCN(Cc3ccc4c(c3)OCO4)CC2)c2cc(OC)c(OC)cc2c1=O`, the inhibition was -1.13% (inactive).
The same measure for `CCCCNC(=S)NNC(=O)c1cc(C)on1`: 0.65% (inactive); for `Clc1ccc(C2CC(c3cccs3)n3ncnc3N2)cc1Cl` (configuration not stated): 1.99% (inactive).
The same measure for `CCOC(=O)/C(=C\c1ccc([N+](=O)[O-])cc1)C(=O)c1cc(C(C)=O)c(Nc2ccccc2)s1`: 64.9% (active); for `Cc1n[nH]c(=O)n1-c1ccc(Oc2ccccc2)cc1`: -19.2% (inactive).
The same measure for `CC(C)Cc1oc(C(=O)O)cc1CN`: -3.35% (inactive); for `COc1ccc(-c2cc(C(F)(F)F)nc(NCc3cccnc3)n2)cc1`: 10.4% (inactive).
As to `Cc1nnc(NC(=O)Nc2ccc(Cl)c(Cl)c2)s1`, the inhibition is 5.16% (inactive).
The same measure for `Cn1c(-c2sc3cc(C(F)(F)F)cnc3c2-c2ccccc2)n[nH]c1=S`: -3.98% (inactive); for `COc1cccc(CNc2nc3nc4c(c(=O)n3[nH]2)CCC4)c1`: -5.47% (inactive); for `CC1CC2=C(CC1/C=N/NC(N)=S)C(C)(C)CCC2` (configuration not stated): 100% (active).
The same measure for `Cc1ccc(CNC(=O)c2ccccc2CCc2ccccc2)cc1`: -2.21% (inactive); for `COC(=O)c1cc(NC(=O)C2C3C=CC(C3)C2C(=O)O)cc(C(=O)OC)c1` (configuration not stated): 2.17% (inactive).
The same measure for `O=c1c2ccccc2oc2nc3n(c(=O)c12)CCCS3`: 5.66% (inactive).
For `Nc1c(-c2ccc(F)cc2)cnc2ncnn12`, the inhibition was 15.1% (inactive).
Consider `CCOc1cccc(NC(=O)C2CCCN(S(=O)(=O)c3ccc(OC)cc3)C2)c1` (configuration not stated), for which the inhibition is -5.63% (inactive).
The same measure for `COc1ccc(/C=C2/S/C(=N/N=C3\CC4CCC3(C)C4(C)C)NC2=O)cc1` (configuration not stated): -0.32% (inactive).
With `Cn1cc(S(=O)(=O)N2CCN(c3ccc(F)cc3)CC2)c(=O)n(C)c1=O`, the inhibition was -6.58% (inactive).
For `CCCc1ccc(OCC(=O)NNC(=S)NC(=O)c2ccco2)cc1`, the inhibition was 27.3% (inactive).
The same measure for `COc1ccc2[nH]cc(/C=C(/C#N)S(=O)(=O)c3ccccc3)c2c1`: -4.52% (inactive).
The same measure for `O=C(COc1ccc(Br)cc1F)NC1CCN(Cc2ccccc2)CC1`: 95.3% (active).
The same measure for `CCOC(=O)N1CCC(Nc2c(NCCCN3CCN(CC)CC3)c(=O)c2=O)CC1`: -3.44% (inactive); for `CCOc1ccccc1Nc1nnc(SCc2ccc(C(=O)OC)o2)s1`: -9.05% (inactive).
For `O=C(CNC(=O)c1ccc(Cl)cc1Cl)NCC(=O)Nc1ccccc1N1CCOCC1`, the inhibition was -6.67% (inactive).
The same measure for `O=c1c2ccccc2oc2nc(C3CCCCC3)n(Cc3ccco3)c(=O)c12`: 68.9% (active); for `O=C(COc1ccccc1F)NC1CC1`: 15.2% (inactive).
The same measure for `CC(C)c1ccc(NC(=O)CCN2C(=O)c3ccc([N+](=O)[O-])cc3C2=O)cc1`: -0.5% (inactive); for `Cc1noc(/C=C/c2ccco2)c1S(=O)(=O)N1CCC(C(=O)N2CCc3ccccc32)CC1`: -4.89% (inactive).
Regarding `CC(=O)c1cc(NC(=O)c2ccccc2)c(=O)oc1/C=C/N(C)C`, the inhibition is -1.13% (inactive).
The same measure for `Cc1nn(C)c(Oc2ccc(Cl)cc2)c1C=O`: -3.55% (inactive); for `Cn1c(Cn2nnc3ccccc32)nnc1SCC(=O)c1ccccc1F`: 11.5% (inactive); for `O=C1C2C3C=CC(C4CC34)C2C(=O)N1/N=C/c1ccc(-c2ccccc2[N+](=O)[O-])o1` (configuration not stated): 3.37% (inactive).
The same measure for `O=[N+]([O-])c1ccc(Oc2ccc(F)cc2Br)c2ccncc12`: 54.4% (active); for `CC(C)C(NS(=O)(=O)c1cccs1)C(=O)Nc1nc(C(C)(C)C)cs1` (configuration not stated): 7.03% (inactive); for `FC(F)(F)COc1nc(N2CCCCC2)nc(N2CCNCC2)n1`: 33.5% (active).
The same measure for `CCOC(=O)/C(C#N)=C/c1ccc(OCC(=O)Nc2ccccc2)c(OC)c1`: 6.16% (inactive); for `COc1ccc(C2=NO[C@@H]3C(=O)N(Cc4ccccc4)C(=O)[C@H]23)cc1OC`: 6.43% (inactive).
On to `COc1cc(/C=C(/NC(=O)c2ccccc2)C(=O)Nc2cccc(O)c2)c([N+](=O)[O-])cc1OC`, for which the inhibition is -17.3% (inactive).
Turning to `Cc1cccc(C(=O)Nc2ccccc2-c2nnn(CC(=O)Nc3ccc4c(c3)OCCO4)n2)c1`, the inhibition was -5.17% (inactive).
The same measure for `CCOc1ccc(-c2cn(S(=O)(=O)c3cccc4nsnc34)nc2N)cc1`: 46.9% (active); for `CC(=O)c1cccc(NC(=O)N2CCCC2C(=O)NCCc2ccccc2)c1` (configuration not stated): 20% (inactive).
The same measure for `O=C(CSCc1ccc(Cl)cc1)N1CCCCC1`: -4.56% (inactive).
The same measure for `Cc1cc(N/C=C\C(=O)c2ccc(Cl)c(Cl)c2)no1`: -4.69% (inactive); for `COc1ccc(C2CC(=O)Nc3cc(C)c(C)cc32)c(OC)c1OC` (configuration not stated): 11.7% (inactive).
Regarding `COC(=O)c1ccc(CSc2nnc(NC(C)C)s2)cc1`, the inhibition is 36.2% (active).
Consider `CC(C)c1ccc(NS(=O)(=O)c2cn(C)c(=O)n(C)c2=O)cc1`, for which the inhibition was 76% (active).
`Cc1ccc(-c2nc3ccccc3[nH]2)cc1N`: the inhibition is 0.67% (inactive).
For the compound `COc1ccc(-c2ccc(Nc3ccc(S(=O)(=O)N4CCCC4)cc3)nn2)cc1OC`, the inhibition was 1.55% (inactive).
The same measure for `COC(=O)c1ccc(Cc2ccccc2)o1`: 8.24% (inactive).
The same measure for `CCC(=O)NC(Nc1cc(C)ccn1)(C(F)(F)F)C(F)(F)F`: 6.28% (inactive).
The same measure for `N#Cc1nc(COc2ccc(-c3ccccc3)cc2)oc1NCc1cccnc1`: 99.8% (active); for `Cc1ccc(S(=O)(=O)NCC(=O)N(CC(=O)NC(C)(C)C)Cc2cccs2)cc1`: -2.77% (inactive); for `CC(C)Cn1cnc2c1c(=O)n(CC(O)c1ccccc1)c(=O)n2CC(C)C` (configuration not stated): 2.02% (inactive).
With `CCc1nn(-c2cc(Oc3cccc4ccccc34)nc(-c3ccccc3)n2)c(N)c1C#N`, the inhibition is -15.9% (inactive).
Turning to `CCCCN=C1N/C(=C\c2ccco2)C(=O)N1c1ccccc1`, the inhibition was 1.56% (inactive).
In the case of `COc1cc(OC)c(NC(=O)c2ccc(Br)o2)cc1Cl`, the inhibition was 6.31% (inactive).
The same measure for `COC(=O)c1ccc(CSc2nncn2C)cc1`: 1.45% (inactive); for `OC(COc1cccc(OCC(O)CN2CCCC2)c1)CN1CCCC1` (configuration not stated): -2.18% (inactive).
The same measure for `CN(Cc1nc2ccccc2c(=O)[nH]1)Cc1cc(=O)oc2ccc3ccccc3c12`: 39.3% (active).
The same measure for `Fc1ccc(N2N=C(c3cccs3)CC2c2ccco2)c(F)c1` (configuration not stated): 8.56% (inactive); for `Cc1cccc(NC(=O)CSc2nnc(-c3ccco3)o2)c1`: -0.81% (inactive).
